Source: PubChem BioAssay (National Center for Advancing Translational Sciences (NCATS))
Pf growth 48h: Primary qHTS for delayed death inhibitors of the malarial parasite plastid, 48 hour incubation; actives 5.9% (n = 310,000); Potency, µM (titrated, usually from 28.7 µM), for inactives: at the highest dose activity change, negative = inhibition, most hits filed as inhibitors; AID 504832, 2011; P. falciparum luciferase growth in erythrocytes, 48 h; note: potency is the fitted concentration of half-maximal effect; % is set by controls: 0 for no effect and ±100 for the full control effect
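Luciferase-expressing parasites in RBCs, 2% Hct / 0.1% parasitemia final; RPMI 1640 + 0.5% Albumax; 37 C, 5% CO2, one generation; luminescence read-out, lower signal = inhibition.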
Pf growth 96h: Primary qHTS for delayed death inhibitors of the malarial parasite plastid, 96 hour incubation; P. falciparum luciferase reporter growth, 96 h; Potency, µM (highest dose often 28.7 µM), without a hit: top-dose activity change, negative = inhibition, usual class: inhibitors; actives 6.9% (n = 320,000); AID 504834, 2011; note: potency is the fitted concentration of half-maximal effect; % is set by controls: 0 for no effect and ±100 for the full control effect
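P. falciparum expressing integrated firefly luciferase, in erythrocytes at 2% hematocrit, 0.05% parasitemia, incubated with compounds 96 h at 37 C, 5% CO2. Growth inhibition read as loss of luminescence; two-generation exposure targets delayed-death apicoplast inhibitors.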
SARS PLpro yeast-1: qHTS of Yeast-based Assay for SARS-CoV PLP; actives 0.19% (n = 330,000); Potency, µM (series often up to 32.9 µM), for the others: at the top dose activity, positive = growth rescue, actives largely listed as activators; S. cerevisiae expressing SARS-CoV PLpro, growth rescue; calls by dose curve; note: potency is the fitted concentration of half-maximal effect; 0% is about no effect; nearly all actives have a fitted effect of over 55% in size
Sm TGR inh: qHTS Assay for the Inhibitors of Schistosoma Mansoni Peroxiredoxins | Potency, µM (top dose mostly 114 µM), inactives show at the highest dose activity change, negative = inhibition, actives largely listed as inhibitors | actives 3% (n = 360,000) | Schistosoma mansoni thioredoxin glutathione reductase (TGR), Q962Y6 | purified TGR, DTNB reduction, TNB absorbance 405 nm; note: potency is the fitted concentration of half-maximal effect; % is set by controls: 0 for no effect and ±100 for the full control effect; nearly all actives have a fitted effect of over 60% in size
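First, TGR (20 nM dispensed) and NADPH were mixed with compound. Second, a 15 min room-temperature incubation followed. Third, further NADPH and then DTNB were added to start the reaction. Finally, TNB absorbance was monitored kinetically.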
SARS PLpro yeast-2: qHTS of Yeast-based Assay for SARS-CoV PLP: Hit Validation; shares compounds with SARS PLpro yeast-1; yeast expressing SARS-CoV PLpro, growth phenotype rescue; calls only; actives 19% (n = 1,000); call rule not given here
Active calls of the source: *; i = inactive; ? = inconclusive; . = no result shown; + = active, no number; [ ] = another dose, or the depositor's remark. This is a sample that favours compounds with a hit; in the whole collection about 12% have one here. Unless noted, calls come from the whole dose curve; as a rule, active = well fitted curve in the direction sought with a large enough effect; inconclusive = small, poorly fitted or top-dose-only effect, or another doubt; inactive = no such curve, though single readings can be large; an effect the other way counts as inactive or inconclusive.

SMILES	Pf growth 48h	Pf growth 96h	SARS PLpro yeast-1	Sm TGR inh	SARS PLpro yeast-2
CCOC(=O)c1ccc(-n2cccc2/C=C2\NC(=O)NC2=O)cc1	11%	43%	-5%	-7%	.
COc1ccc2[nH]cc(CCN(C)C)c2c1	7%	9%	-1%	-20%	.
CNC(=S)N/N=C(\C)c1ccc2c(c1)OCCO2	33%	12%	?	-32%	+
CCc1ccc(Oc2cc(C)nc(N)n2)cc1	191%	214%	16µM*	-4%	i
COc1ccccc1-c1nnn(CC#N)n1	-3%	-18%	?	-8%	i
COc1cccc(CCNCc2cccc(C(F)(F)F)c2)c1	-20%	42%[1.15 µM]	0%	3%	.
COC(=O)CCC(=O)N1CCCC(N2CCN(c3cccc(C(F)(F)F)c3)CC2)C1 (stereo not drawn)	-14%	-22%	1%	2%	.
Cn1c(CC(=O)Nc2ccccc2F)nnc1SCC(=O)Nc1ccccc1Br	5%	44%	0%	-1%	.
COc1cc2c(cc1OC)[C@H](C)N(C(=O)NCc1ccccc1)CC2	.	-18%	0%	-33%	.
Cc1ccc(S(=O)(=O)N(C)c2ccc3c(ncn3C)c2[N+](=O)[O-])cc1	?	?	1%	-1%	.
O=C(CC(NC(=O)c1ccccc1)c1ccccc1)Nc1cccc2ccccc12 (stereo not drawn)	?	28%	?	-16%	i
Cc1noc(C)c1C(=O)Nc1nc(-c2ccc(F)cc2)cs1	25%	19%	?	2%	i
Cc1ccc2c(CSc3nnc4ccccn34)cc(=O)oc2c1C	34%	-12%	3.5µM*	-14%	i
c1ccc2c(CCNCc3ccc4c(c3)OCO4)c[nH]c2c1	?	73%	?	?	i
C=CC[C@@H](CC(=O)NCCO)C(=O)NCCOC(=O)[C@@H](CC=C)Cc1ccc(F)cc1	.	.	2%	.	.
COc1ccc(CCNC(=O)CC2SC(=NCCc3ccccc3)NC2=O)cc1OC (stereo not drawn)	13µM*	9.3µM*	5%	-19%	.
C=CCNc1nc(C2(C)CC3(CC(C)(C)OC3=O)C(=O)O2)cs1 (stereo not drawn)	3%	19%	-1%	50µM*	.
O=C(Nc1ccc(F)cc1)c1ccccc1	.	112%	?	40%	i
NC(=S)N/N=C/c1ccccc1	8%	?	2.5µM*	3%	+
O=C(CCl)NN1C(=O)NC(c2ccccc2)(c2ccccc2)C1=O	?	?	3%	?	.
CCOC(=O)N1CCN(CCC(=O)Nc2ccccc2OC)CC1	14%	13µM*	?	?	i
COc1ccccc1CNC(=S)NCCc1ccccc1	12%	1%	?	2%	?
Cc1ccc(C(C)NC(=O)COC(=O)C2=COCCO2)cc1C (stereo not drawn)	-1%	15%	0%	-18%	.
CNC[C@H]1Oc2c(NS(=O)(=O)c3ccccc3)cccc2C(=O)N([C@H](C)CO)C[C@@H]1C	.	.	10µM*	.	i
CC1Sc2ccc(S(=O)(=O)CCC(=O)N3CCc4ccccc43)cc2NC1=O (stereo not drawn)	-1%	17µM*	-2%	?	.
SMILES	Pf growth 48h	Pf growth 96h	SARS PLpro yeast-1	Sm TGR inh	SARS PLpro yeast-2
O=C(CSc1nnc(-c2ccccc2O)n1Cc1ccccc1)NNC(=O)c1ccccc1O	13%	42%	6.3µM*	-3%	+
CC(=O)c1ccc(NC(=O)Cn2ncc3c4ccccc4n(Cc4ccccc4)c3c2=O)cc1	.	.	.	-8%	.
COc1cc(S(=O)(=O)N(Cc2cccnc2)Cc2cccc(OC)c2OC)ccc1-n1cnnn1	?	?	-2%	4%	.
CC(=O)N[C@@H](C)c1nc2ccccc2n1CCCN1CCN(c2nc(-c3ccc(C)cc3)cs2)CC1	?	?	3%	2%	.
O=C(NCc1ccccn1)c1cc(-c2ccncc2)nc2ccccc12	?	?	4%	-13%	.
C/C(CC(c1ccccc1)c1c(O)c2ccccc2oc1=O)=N\NC(N)=S (stereo not drawn)	?	10µM*	11µM*	9%	i
CC1(C)Cc2cccc(OCC(=O)N3CCN(c4cccc(C(F)(F)F)c4)CC3)c2O1	?	?	-7%	5%	.
CC1CC(C)(C)NC(=S)N1CC(=O)N(C)Cc1ccccc1 (stereo not drawn)	-20%	-13%	?	-9%	i
COc1ccc(CCNC(=O)CCNC(=O)c2ccc(Br)cc2)cc1OC	1%	-13%	?	-1%	i
C(=N\NC(=Nc1ccccc1)c1ccccn1)/c1ccccn1	?	28%	?	?	?
CCCCn1c(N)c(N(CC)C(=O)c2cc(S(=O)(=O)N3CCCCCC3)ccc2OC)c(=O)[nH]c1=O	0%	-8%	?	-5%	i
CCOC(=O)C1CCN(S(=O)(=O)c2cc3c4c(c2)CC(=O)N4CCC3)CC1	.	.	.	14%	.
COc1ccc(NC(=O)N(C)C[C@H]2Oc3c(NC(=O)C4CC4)cccc3C(=O)N([C@H](C)CO)C[C@@H]2C)cc1	.	.	?	.	i
COc1cccc(C(=O)Nc2ccc(C(=O)OCc3cc(=O)n4cc(C)sc4n3)cc2)c1	.	.	.	-11%	.
CC(COC(=O)c1ccccc1)(COC(=O)c1ccccc1)/[N+]([O-])=C/c1ccccc1	13%	29%	?	-2%	i
Cc1cc(OCC(=O)N2CCN(c3ccccc3)CC2)c2c(C)c(C)c(=O)oc2c1	25%	32%	-4%	4%	.
CCOc1cc(CNCCSc2nnnn2C)cc(Br)c1OCc1ccc(F)cc1	?	10µM*	?	-1%	i
NC(=O)c1ccc(NC(=O)COC(=O)/C=C/c2cn(-c3ccccc3)nc2-c2cccnc2)cc1	-18%	4%	?	-6%	i
O=C(Nc1ccc(F)cc1)c1oc2ccccc2c1NC(=O)C1CCCCC1	.	.	.	0%	.
Cc1ccc(C)c(/C=C/C(=O)c2ccccc(=O)c2O)c1	4.1µM*	1.5µM*	3.5µM*	13µM*	i
Cc1c(Cl)cccc1NC(=O)Cn1nc(C(F)(F)F)c2c1CCC2	.	.	.	1%	.
O=C(N/N=C/c1ccccn1)c1cc(-c2ccc(Br)cc2)nc2ccccc12	?	-15%	-1%	1%	.
COc1cccc(CNC(=O)CCC2CCCN(C(=O)c3cc(C)on3)C2)c1 (stereo not drawn)	15%	46%	0%	7%	.
